Results reported in PubChem BioAssay (NCI).
The panel holds about 83,000 compounds, 20% with a hit somewhere; the sample as a whole holds those more often.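 Cells were grown in 96-well plates and exposed to the test compound at a single concentration for 48 hours; results are reported as percent growth, with values below 10 considered active.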 Values without a mark were called inactive. Calls of active or inactive are those of the source.

Key:
Experiment in all cases: NCI-60 one-dose screen, 48 h (100 = growth as untreated, 0 = no growth, -100 = all killed)
Conditions in all cases: 10 µM unless noted
RPMI-8226 leukemia = system: RPMI-8226 leukemia
OVCAR-8 ovarian = system: OVCAR-8 ovarian
OVCAR-5 ovarian = system: OVCAR-5 ovarian
OVCAR-4 ovarian = system: OVCAR-4 ovarian
SK-OV-3 ovarian = system: SK-OV-3 ovarian
IGROV1 ovarian = system: IGROV1 ovarian
OVCAR-3 ovarian = system: OVCAR-3 ovarian
HS 578T breast = system: HS 578T breast
NCI/ADR-RES ovarian = system: NCI/ADR-RES ovarian
T-47D breast = system: T-47D breast
BT-549 breast = system: BT-549 breast
MDA-MB-435 melanoma = system: MDA-MB-435 melanoma
SW-620 colon = system: SW-620 colon
MCF7 breast = system: MCF7 breast
HCT-116 colon = system: HCT-116 colon
HCC-2998 colon = system: HCC-2998 colon
KM12 colon = system: KM12 colon
SR leukemia = system: SR leukemia

Structure (SMILES) | growth (RPMI-8226 leukemia) | growth (OVCAR-8 ovarian) | growth (OVCAR-5 ovarian) | growth (OVCAR-4 ovarian) | growth (SK-OV-3 ovarian) | growth (IGROV1 ovarian) | growth (OVCAR-3 ovarian) | growth (HS 578T breast) | growth (NCI/ADR-RES ovarian) | growth (T-47D breast) | growth (BT-549 breast) | growth (MDA-MB-435 melanoma) | growth (SW-620 colon) | growth (MCF7 breast) | growth (HCT-116 colon) | growth (HCC-2998 colon) | growth (KM12 colon) | growth (SR leukemia)
Cn1cc(-c2ccc(-c3cn(C)c4ncccc34)[nH]2)c2cccnc21 | 31.9% | 23.3% | -6.91% (active) | -44.4% (active) | 106% | 73.8% | -36.9% (active) | 45.7% | 76% | -29.1% (active) | -12% (active) | 86.6% | 24% | 75.2% | 67.3% | 33.3% | 14.6% | –
CC1=C(NCCN2CCCC2)C(=O)c2c(OCc3cccc(Cl)c3)cccc2C1=O | – | 79.7% | 79.9% | 73.1% | 95.2% | 71.8% | 85% | 72.4% | 78.7% | 59.9% | – | 61.8% | 85.1% | 57.5% | 43.9% | 84.4% | 81% | 14.1%
O=[N+]([O-])c1cccc(-c2nc3sccn3c2-c2ccnc(NCCNS(=O)(=O)c3ccc(C(F)(F)F)cc3)n2)c1 | – | 26.1% | 87.4% | 31.2% | 74% | 27.1% | 40.5% | 66.4% | 26.9% | -3.01% (active) | 26.4% | 20.7% | 69.8% | 21.9% | 35.6% | 65.2% | 22.5% | 39.2%
C=C1CCC2C3(C)COC(C)(C)OC3CCC2(C)C1C/C=C1/C(=O)OCC1OC(C)=O (configuration not stated) | -42% (active) | -5.77% (active) | 38.3% | 32.3% | 97.4% | 69.6% | -9.88% (active) | 12% | 51% | 27.7% | 52.9% | 27.1% | -38.8% (active) | 16.5% | -21.1% (active) | 100% | 10.1% | –
O=C1/C(=C\c2cn(C(=O)c3ccc(Cl)cc3)c3ccccc23)c2ccccc2N1c1c(Cl)cccc1Cl | – | 113% | 94.3% | 99.5% | 116% | 99.2% | 116% | 107% | 99.7% | – | 107% | 116% | 105% | 95.7% | 94.1% | 102% | 111% | 99.6%
COc1cccc(/C=C\C(=O)c2ccccc2)c1 | – | 81.4% | 94.7% | 47.4% | 107% | 2.47% (active) | -4.31% (active) | 85.8% | 88% | 56.5% | – | 72.9% | 15% | 11.5% | 16.2% | – | 8.52% (active) | 47.5%
COc1ccc(/C=N\NC(=O)CN2CCN(c3cc4c(cc3F)c(=O)c(C(=O)N/N=C/c3ccc(OC)cc3)cn4C3CC3)CC2)cc1 | – | 92.2% | 122% | 80.7% | 112% | 72% | 85.2% | 92.4% | 88.2% | – | 88.5% | 90.3% | 101% | 73.2% | 88.8% | 102% | 89.8% | 72.1%
COc1c(C2CC(=O)Nc3c2cnn3Cc2ccco2)cc2c(c1OC)OCO2 (configuration not stated) | – | 18% | 40.8% | 39.2% | -9.03% (active) | 52.8% | -35.9% (active) | 30.4% | 4.88% (active) | 55.6% | 8.74% (active) | -58.4% (active) | 23% | 12.8% | 12.8% | – | 16.8% | 2.13% (active)
COc1ccc(-c2cc(C(=O)N=Nc3c(O)[nH]c4ccccc34)no2)cc1 | 96.9% | 103% | 97.7% | 105% | 103% | 102% | 108% | 95.3% | 102% | 98% | 109% | 102% | 96.9% | 95.1% | 100% | 107% | 101% | –
